Bioassay records deposited in PubChem by several laboratories.
An excerpt weighted towards active compounds, which were near 1.7% of everything screened.
V-ATPase pH = yeast V-ATPase proton transport regulation by pHLuorin. S. cerevisiae, pHLuorin cytosolic pH fluorescence. 350,000 compounds, 0.37% hits. response, % at 10 µM; in the data active means response mostly above about 7.3%, no sharp cut-off; inactive means mostly below about 5.4%; further: actives read high
beta cell repl = inducers of beta-cell replication in MIN6 cells; MIN6 cells proliferation, ATPlite luminescence, 48 h; cells starved in 0.2% serum; 100% = growth in 10% serum; proliferation, % at 10 µM; 330,000 compounds, 0.29% hits;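 active means compounds whose signal lies at least 3.5 SD above the mean of all wells on their plate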
HTR5A inv ctr = inverse agonist of human HTR5A in OPRM1-OPRD1 counter-screen. P47898. HTR5A cell line, luminescence, inverse agonism. inhibition, % at 9.3 µM. 340,000 compounds, 0.083% hits. AID 504634; in the data active means inhibition mostly above about 23%, no sharp cut-off; inactive means mostly below about 18%
Target sequence (P47898 whole entry, looked up): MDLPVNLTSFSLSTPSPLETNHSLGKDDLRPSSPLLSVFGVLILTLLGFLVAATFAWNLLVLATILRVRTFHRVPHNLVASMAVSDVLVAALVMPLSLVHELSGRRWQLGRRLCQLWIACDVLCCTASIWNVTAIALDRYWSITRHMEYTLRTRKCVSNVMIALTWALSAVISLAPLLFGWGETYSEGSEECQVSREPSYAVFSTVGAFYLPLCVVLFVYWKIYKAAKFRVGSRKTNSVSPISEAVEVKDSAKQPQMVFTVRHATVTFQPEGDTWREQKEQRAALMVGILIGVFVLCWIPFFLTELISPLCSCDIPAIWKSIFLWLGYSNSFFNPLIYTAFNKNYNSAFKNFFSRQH
HTR5A ag = activates human HTR5A in OPRM1-OPRD1 agonist counter-screen | AID 504692 | P47898 | activation, % at 9.3 µM | HTR5A agonist assay, luminescence, cell-based | 340,000 compounds, 0.61% hits; in the data active means activation mostly above about 9.5%, no sharp cut-off; inactive means mostly below about 7.6%
MOR-DOR inv ag = mu-delta opioid heterodimer inverse agonism; P35372+P41143; cell-based MOR-DOR heterodimer luminescence; inhibition, % at 9.3 µM; 340,000 compounds, 0.21% hits; AID 504357; in the data active means inhibition above about 22%, passing the limit was not always enough
MOR-DOR ag = agonists of human mu-delta opioid receptor heterodimerization | 340,000 compounds, 0.3% hits | activation, % at 9.3 µM | cells, OPRM1-OPRD1 heterodimerization, luminescence
OPRM1-D1 ag cf = OPRM1-OPRD1 heterodimer agonism, confirmation. shares compounds with MOR-DOR ag. cells, MOR-DOR heterodimerization, luminescence complementation. activation, % at 9.3 µM. 830 compounds, 45% hits. AID 504904
HTR5A ag ctr2 = HTR5A agonism, opioid heterodimer counter-screen; HTR5A agonist counterscreen, cell luminescence; 830 compounds, 8% hits; shares compounds with MOR-DOR ag; activation, % at 9.3 µM; in the data active means activation above about 17%
Large screens that a line does not name were inactive (follow-up assays come after a bar, where shown). Unless noted, no stated cut-off is given here; in the data, active means activation above about 18%; inactive means the rest.

COCCNC(=O)CSc1ccc(C)cc1	none
COc1ccc(NC(=O)C(=O)NCCCO)cc1Cl	none
CCOC(=O)c1c(C)[nH]c(C(=O)OC/C(O)=C(\C#N)c2nc3ccccc3[nH]2)c1C	HTR5A ag 9.9, MOR-DOR ag 32 | OPRM1-D1 ag cf 41 | HTR5A ag ctr2 inactive
COc1cc2ccccc2cc1C(=O)NCC(c1cccs1)N(C)C (stereo not drawn)	MOR-DOR ag 72 | OPRM1-D1 ag cf inactive | HTR5A ag ctr2 inactive
Cc1ccc(N(CC(=O)Nc2c(C)n(C)n(-c3ccccc3)c2=O)S(C)(=O)=O)c(C)c1	none
CCOC(=O)c1c(NC(=O)CN2CCN(S(=O)(=O)c3cc(Cl)ccc3Cl)CC2)sc(C(=O)N(C)C)c1C	MOR-DOR ag 18 (no result: beta cell repl) | OPRM1-D1 ag cf inactive | HTR5A ag ctr2 inactive
CN(C)CCCN(C(=O)c1ccc(S(=O)(=O)N(C)Cc2ccccc2)cc1)c1nc2c(F)cccc2s1	MOR-DOR ag 47 | OPRM1-D1 ag cf 108 | HTR5A ag ctr2 inactive
CCN1CCN(S(=O)(=O)c2ccc(Cl)c(C(=O)N(CCc3ccccc3)Cc3ccccc3)c2)CC1	MOR-DOR ag 20 (no result: beta cell repl) | OPRM1-D1 ag cf 360 | HTR5A ag ctr2 inactive
CN(C)C(CNC(=O)c1ccc(C(F)(F)F)cc1)c1ccco1 (stereo not drawn)	MOR-DOR ag 51 | OPRM1-D1 ag cf 52 | HTR5A ag ctr2 inactive
Cc1ccc(NC(=O)CSc2nc(N)c3cc4c(nc3n2)CCCC4)cc1	MOR-DOR ag 29 | OPRM1-D1 ag cf 28 | HTR5A ag ctr2 inactive
O=[N+]([O-])c1ccccc1OCCNCc1ccccc1	none
Nc1c(NCCN2CCCCC2)c2ccccc2oc1=O	MOR-DOR ag 53 | OPRM1-D1 ag cf inactive | HTR5A ag ctr2 inactive
Nc1ccn(CCCNCC(c2ccccc2)c2ccccc2)c(=O)n1	none (no result: beta cell repl, HTR5A inv ctr, HTR5A ag, MOR-DOR inv ag, MOR-DOR ag)
COCCN(CCOC)C(=O)CSc1ccc(S(=O)(=O)N2CCN(C)CC2)cn1	MOR-DOR ag 32 | OPRM1-D1 ag cf inactive | HTR5A ag ctr2 inactive
CN1C(=O)c2cccc3c(S(=O)(=O)Nc4ccccn4)ccc1c23	none
O=C(CSc1ccsc1[N+](=O)[O-])NCc1ccco1	none
NC(=O)c1cc(-c2csc(NCCc3ccccc3)n2)ccc1O	MOR-DOR ag 19 | OPRM1-D1 ag cf 20 | HTR5A ag ctr2 inactive
COc1ccccc1NC(=O)COC(=O)c1cc2c(s1)CCC2	none
COc1ccc2c([N+](=O)[O-])c(Cl)[nH]c2c1	none
Cc1ccc(CC(=O)NCC(c2ccco2)N(C)C)cc1C (stereo not drawn)	MOR-DOR ag 69 | OPRM1-D1 ag cf 56 | HTR5A ag ctr2 inactive
O=C1/C(=C/c2ccccn2)SC(=S)N1N1CCOCC1	none
O=C(COC(=O)c1ccc(O)cc1)c1ccc(S(=O)(=O)N2CCCCC2)cc1	none
COc1ccc(C2Nc3ccccc3C(=O)N2Cc2ccco2)cc1COc1ccc([N+](=O)[O-])cc1 (stereo not drawn)	MOR-DOR ag 22 | OPRM1-D1 ag cf inactive | HTR5A ag ctr2 inactive
CC[C@@H](C)[C@H](CNC)NC[C@@H](Cc1cccc2ccccc12)NCCc1cccc(C(F)(F)F)c1	MOR-DOR ag 24 | OPRM1-D1 ag cf inactive | HTR5A ag ctr2 inactive
Cc1ccc(-c2csc3ncnc(-n4nnc5ccccc54)c23)cc1	MOR-DOR ag 23 | OPRM1-D1 ag cf inactive | HTR5A ag ctr2 inactive
O=C(Cn1nc(-c2cccc(Cl)c2)ccc1=O)NCC1COCCO1 (stereo not drawn)	none
Cc1ccc(C)c(NC(=S)NC(NC(=O)Cc2cccc3ccccc23)C(Cl)(Cl)Cl)c1 (stereo not drawn)	MOR-DOR ag 27 | OPRM1-D1 ag cf inactive | HTR5A ag ctr2 inactive
O=C(C1=COCCO1)N(Cc1nnc(-c2ccccc2Cl)o1)C1CC1	none
